Measured values taken from PubChem BioAssay (NCATS).
Inconclusive results are not listed. Calls of active or inactive are those of the source. The call rests on the fitted dose curve; in most records, active means well fitted inhibition curve with a large enough effect; inconclusive means small, poorly fitted or top-dose-only effect; inactive means no such curve, though single readings can be large or run the other way.

system: Zika virus NS2B-NS3 protease (linked construct); test: Primary screen NINDS Rhodamine qHTS for Zika virus inhibitors (AID 1347160); details: purified NS2B-NS3 protease, Rhodamine110 substrate fluorescence; series mostly up to 57.1 µM; activity change, negative = inhibition: at the top concentration; further: nearly all actives have a fitted effect of over 55% in size
Outline: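 Single-chain NS2B-NS3 protease, 25 nM, pH 8.0; compounds preincubated 15 min. Activity: Rhodamine110 release from 1.5 microM substrate over 15 min, room temperature, data fitted to 4-parameter Hill.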
On the % scale 0 is the no-effect control and ±100 the full control effect.

Row | Compound | activity change, negative = inhibition | outcome
1 | CC(C)CCC[C@@H](C)[C@H]1CC[C@H]2[C@@H]3CC(=O)[C@H]4C[C@@H](O)CC[C@]4(C)[C@H]3CC[C@]12C | -21.1% (inactive) | –
2 | O=C(NCc1ccc(F)cc1)C(=O)c1c[nH]c2ccccc12 | -0.66% (inactive) | –
3 | CC(C)(C)CCN1C[C@@H]2C(CNC(=O)c3cc(Cl)cc(Cl)c3)[C@@H]2C1 (some centres undefined) | 51.4% (inactive) | –
4 | C=C1CC[C@@H]2[C@](C)(CO[C@@H]3O[C@H](CO)[C@@H](O)[C@H](O)[C@H]3O)[C@H](O)CC[C@@]2(C)[C@@H]1C/C=C1/C(=O)OC[C@H]1O | 4.88% [at 33.1 µM] (inactive) | –
5 | COC(=O)C1=CO[C@@H](O[C@@H]2O[C@H](CO[C@@H]3O[C@H](COC(=O)/C=C/c4cc(OC)c(O)c(OC)c4)[C@@H](O)[C@H](O)[C@H]3O)[C@@H](O)[C@H](O)[C@H]2O)[C@@H]2C(CO)=CC[C@H]12 | -2.01% [at 15.1 µM] (inactive) | –
6 | COc1ccc(Oc2cc(C)c(-c3csc(NC(=O)c4ccncc4)n3)c(C)c2)cc1 | -5.62% (inactive) | –
7 | CC1CCC2(C(=O)O)CCC3(C)C(=CCC4C5(C)CCC(O)C(C)(CO)C5CCC43C)C2C1(C)O (centres undefined) | -2.54% [at 33.1 µM] (inactive) | –
8 | CC1=C(CCC(C)O[C@@H]2O[C@H](CO)[C@@H](O)[C@H](O)[C@H]2O)C(C)(C)CCC1=O (some centres undefined) | -21.5% [at 33.1 µM] (inactive) | –
9 | CC[C@H](NC(=O)[C@H](CS(=O)(=O)CC1CC1)N[C@@H](c1ccc(F)cc1)C(F)(F)F)C(=O)C(=O)NC1CC1 | -4.52% (inactive) | –
10 | N[C@@]1(C(=O)O)CC[C@H]2[C@H](C(=O)O)[C@H]21 | – | inactive
11 | CC(=O)O[C@@H]1CC(C)=C2[C@H]1[C@H](C)CC[C@H]2/C=C(\C)C(=O)O | 0.228% (inactive) | –
12 | CC(C)(C#N)c1ccc(N2C(=O)OCc3cnc4ccc(-c5cnc6ccccc6c5)cc4c32)cc1 | 6.42% (inactive) | –
13 | CC(C)C(=O)OC[C@H]1O[C@H](O[C@H]2O[C@H](CO)[C@@H](O)[C@H](O)[C@H]2O)[C@H](O)[C@@H](O)[C@@H]1O | – | inactive [at 33.1 µM]
14 | C(#Cc1nc2ncccc2nc1OCCN1CCCC1)c1ccccc1 | 22.9% (inactive) | –
15 | COc1ncc(Nc2ncc([C@@H](C)N3CCN(S(C)(=O)=O)CC3)cc2-c2nc(C)nc(N)n2)cc1F | – | inactive
16 | O=C(/C=C/c1ccc(O)cc1)N[C@@H](Cc1ccc(O)cc1)C(=O)O | – | inactive [at 33.1 µM]
17 | C/C1=C\CC[C@]2(C)O[C@@H]2[C@H](O)[C@H](C(C)C)[C@H](OC(=O)/C=C/c2ccccc2)C1 | 8.73% [at 33.1 µM] (inactive) | –
18 | Cc1cccc(/C=N/Nc2cc(N3CCOCC3)n3nc(-c4ccncc4)cc3n2)c1 | -2.84% (inactive) | –
19 | C=C(C)C(=O)OC1CC2(C)OC(=CC2=O)C(=C)CC2OC(=O)C(COC)C12 (centres undefined) | -6.82% [at 33.1 µM] (inactive) | –
20 | COc1ccccc1Oc1ccc(N(Cc2cccnc2)S(=O)(=O)CC(F)(F)F)cc1 | 22.3% (inactive) | –

Row | Compound | activity change, negative = inhibition | outcome
21 | C=C(C)C1Cc2cc(C(=O)OC3OC(CO)C(O)C(O)C3O)ccc2O1 (centres undefined) | -16.7% [at 33.1 µM] (inactive) | –
22 | N=c1nc2n(cc1F)C1OC(CO)C(O)C1O2 (centres undefined) | – | inactive
23 | O=C(O)C1CN(Cc2ccc(-c3nc4cc(Cc5ccccc5F)ccc4s3)c(F)c2)C1 | -8.39% [at 10.7 µM] (inactive) | –
24 | COC(=O)C[C@H]1[C@]2(C)C3=C(C)[C@H](c4ccoc4)C[C@H]3O[C@@H]2[C@H](OC(C)=O)C2[C@](C)(C(=O)OC)C=CC(=O)[C@@]21C (some centres undefined) | -27% [at 33.1 µM] (inactive) | –
25 | C[C@@H]1O[C@@H](OC[C@H]2O[C@@H](OC(CCCCc3ccc(O)cc3)CCc3ccc(O)cc3)[C@H](O)[C@@H](O)[C@@H]2O)[C@H](O)[C@H](O)[C@H]1O (some centres undefined) | -6.55% [at 15.1 µM] (inactive) | –
26 | CC1C(OC(=O)c2ccccc2)C(O)C2C(C(=O)O)=COC(OC3OC(CO)C(O)C(O)C3O)C12 (centres undefined) | – | inactive [at 33.1 µM]
27 | CC(C)(O)c1ccc2c(c1)C(O)C[C@H]1[C@](C)(C(=O)O)CCC[C@]21C (some centres undefined) | -21.5% [at 33.1 µM] (inactive) | –
28 | COC(=O)C(C)C1CCC2(C)C(=O)C=CC(C)(O)C2C1O (centres undefined) | -14.5% (inactive) | –
29 | CC[C@]1(O)CC2CN(CCc3c([nH]c4ccccc34)[C@@](C(=O)OC)(c3cc4c(cc3OC)N(C=O)[C@H]3[C@@](O)(C(=O)OC)[C@H](OC(C)=O)[C@]5(CC)C=CCN6CC[C@]43[C@@H]65)C2)C1 (some centres undefined) | 71.8% [at 33.1 µM] (inactive) | –
30 | CC1(C)CCCC2(C)C(CO)C(CO)=CCC12 (centres undefined) | -10.6% (inactive) | –
31 | CC(=O)O[C@]1(C(C)=O)CC[C@H]2[C@@H]3C[C@H](C)C4=CC(=O)C=C[C@]4(C)[C@@]3(F)[C@@H](O)C[C@@]21C | 9.9% (inactive) | –
32 | CC1(C)CC[C@]2(C(=O)OC3OC(CO)C(O)C(O)C3O)CC[C@]3(C)C(=CCC4[C@@]5(C)CC[C@H](OC6OC(C(=O)O)C(O)C(OC7OC(CO)C(O)C(O)C7O)C6O)C(C)(C)C5CC[C@]43C)C2C1 (some centres undefined) | -21.3% [at 15.1 µM] (inactive) | –
33 | CC[C@]12C=CCN3CC[C@@]4(c5cc([C@@]6(C(=O)OC)C[C@H]7C[C@@H](C(C)(F)F)CN(Cc8c6[nH]c6ccccc86)C7)c(OC)cc5N(C)[C@H]4[C@@](O)(C(=O)OC)[C@@H]1OC(C)=O)[C@@H]32 | 65.5% [at 15.1 µM] (inactive) | –
34 | C=C1C[C@]23C[C@H]1CC[C@H]2[C@]1(C)CCC[C@@](C)(C(=O)O)[C@H]1[C@@H]3C(=O)O | -25.9% [at 33.1 µM] (inactive) | –
35 | CC(C)=CCC/C(C)=C/CCC1(C)Oc2c(c(O)cc3c2CN(C(CCC(=O)O)C(=O)O)C3=O)CC1O (centres undefined) | -13.2% [at 33.1 µM] (inactive) | –
36 | CC12CCC(=O)C=C1C(O)CC1C2C(O)CC2(C)C1CC[C@]2(O)C(=O)CO (some centres undefined) | 17.1% [at 15.1 µM] (inactive) | –
37 | Cc1cc(-c2cc(O)ccc2Cl)cc2nnc(Nc3ccc(OCCN4CCCC4)cc3)nc12 | 40.2% (inactive) | –
38 | CC1=CC(=O)[C@H]2C(C)(C)CCC[C@]2(C)[C@@]1(O)CO | -6.86% (inactive) | –
39 | C=C1CCC2C(C)(C(=O)O)CCCC2(C)C1CCC(C)CC(=O)O (centres undefined) | -15.5% [at 33.1 µM] (inactive) | –
